Measurements from PubChem BioAssay.
Values without a mark were called inactive. The source made the active and inactive calls.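 How the source made its calls, unless noted: active means mean inhibition over 43.08%, the solvent-only control mean plus 3 SD; inactive means the rest.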

What was measured:
[1] = target: Nuclear receptor coactivator 3 (Homo sapiens) (UniProt Q9Y6Q9); test: SRC3 coactivator transcriptional activity inhibitors, confirmation, cell-based, luminescence, quadruplicate (AID 588792); settings: HEK293 GAL4-SRC3 luciferase reporter, at 3.6 µM, active compounds read high;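 further: 0% = DMSO treated cells and 100% = gossypol at 36 µM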
[2] = tested on: transactivating tegument protein VP16 (Human herpesvirus 1), Gal4-VP16 luciferase reporter; test: VP16 transactivation inhibitors, counter-screen for SRC3 inhibitor project, cell-based, luminescence, high throughput (AID 588794; in the data active means inhibition above about 30%); settings: mammalian cells, VP16-driven luciferase reporter luminescence; at 3.6 µM; active compounds read high
[3] = tested on: transactivating tegument protein VP16 (Human herpesvirus 1); test: VP16 transactivation reporter inhibitors, counter-screen for SRC2 inhibitor project, cell-based, luminescence, single concentration (AID 652007; in the data active means inhibition above about 36%); settings: cell-based VP16 transactivation luciferase reporter, at 8.9 µM, active compounds read high
[4] = target: Nuclear receptor coactivator 2 (Homo sapiens) (UniProt Q15596); test: SRC2 coactivator transcriptional activity inhibitors, confirmation, cell-based, luminescence, HEK293, triplicate (AID 652008;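 active means mean inhibition above 46.5%, the solvent-only control mean plus 3 SD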;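 further: 0% = DMSO-treated cells and 100% = Gossypol at 36 µM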); settings: HEK293 GAL4-SRC2 luciferase reporter, at 8.9 µM, active compounds read high
Nuclear receptor coactivator 2 (Homo sapiens), sequence (Q15596 whole entry, looked up, the tested form may be a part): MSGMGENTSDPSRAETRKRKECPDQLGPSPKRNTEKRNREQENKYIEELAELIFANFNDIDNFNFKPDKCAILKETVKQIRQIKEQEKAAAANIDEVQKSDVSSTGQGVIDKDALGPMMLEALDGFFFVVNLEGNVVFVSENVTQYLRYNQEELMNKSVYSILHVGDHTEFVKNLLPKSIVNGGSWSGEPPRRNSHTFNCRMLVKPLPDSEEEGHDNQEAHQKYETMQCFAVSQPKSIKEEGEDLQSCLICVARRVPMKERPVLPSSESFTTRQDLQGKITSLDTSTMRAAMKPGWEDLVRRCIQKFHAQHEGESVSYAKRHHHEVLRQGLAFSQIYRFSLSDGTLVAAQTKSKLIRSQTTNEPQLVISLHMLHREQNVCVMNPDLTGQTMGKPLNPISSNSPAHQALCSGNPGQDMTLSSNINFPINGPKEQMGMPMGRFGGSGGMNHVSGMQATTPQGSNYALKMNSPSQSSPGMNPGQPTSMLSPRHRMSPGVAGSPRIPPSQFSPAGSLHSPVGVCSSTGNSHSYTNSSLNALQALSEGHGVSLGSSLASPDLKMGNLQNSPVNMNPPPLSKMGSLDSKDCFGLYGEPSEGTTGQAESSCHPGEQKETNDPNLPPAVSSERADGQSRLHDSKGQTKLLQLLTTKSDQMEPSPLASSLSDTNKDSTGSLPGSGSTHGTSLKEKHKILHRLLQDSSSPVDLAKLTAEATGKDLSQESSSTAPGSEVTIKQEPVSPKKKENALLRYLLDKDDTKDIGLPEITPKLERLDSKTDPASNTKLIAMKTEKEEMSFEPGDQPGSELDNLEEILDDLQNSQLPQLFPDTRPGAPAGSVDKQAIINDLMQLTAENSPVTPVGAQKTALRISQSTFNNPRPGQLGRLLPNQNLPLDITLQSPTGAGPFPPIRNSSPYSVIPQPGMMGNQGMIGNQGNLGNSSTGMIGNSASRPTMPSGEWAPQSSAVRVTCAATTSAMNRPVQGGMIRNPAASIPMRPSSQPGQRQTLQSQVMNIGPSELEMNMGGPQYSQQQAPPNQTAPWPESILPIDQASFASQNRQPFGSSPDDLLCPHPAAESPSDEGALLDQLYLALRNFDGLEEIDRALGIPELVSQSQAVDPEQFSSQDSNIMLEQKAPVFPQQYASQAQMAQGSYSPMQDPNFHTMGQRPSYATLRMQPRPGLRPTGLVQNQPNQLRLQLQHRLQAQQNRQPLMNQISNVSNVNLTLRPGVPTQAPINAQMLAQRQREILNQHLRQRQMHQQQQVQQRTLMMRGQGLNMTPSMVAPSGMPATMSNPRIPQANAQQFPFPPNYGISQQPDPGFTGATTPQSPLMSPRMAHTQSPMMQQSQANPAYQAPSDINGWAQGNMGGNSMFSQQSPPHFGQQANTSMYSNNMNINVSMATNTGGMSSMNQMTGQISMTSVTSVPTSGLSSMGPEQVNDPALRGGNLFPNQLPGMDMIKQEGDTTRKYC

Nuclear receptor coactivator 3 (Homo sapiens), sequence (Q9Y6Q9 whole entry, looked up, the tested form may be a part): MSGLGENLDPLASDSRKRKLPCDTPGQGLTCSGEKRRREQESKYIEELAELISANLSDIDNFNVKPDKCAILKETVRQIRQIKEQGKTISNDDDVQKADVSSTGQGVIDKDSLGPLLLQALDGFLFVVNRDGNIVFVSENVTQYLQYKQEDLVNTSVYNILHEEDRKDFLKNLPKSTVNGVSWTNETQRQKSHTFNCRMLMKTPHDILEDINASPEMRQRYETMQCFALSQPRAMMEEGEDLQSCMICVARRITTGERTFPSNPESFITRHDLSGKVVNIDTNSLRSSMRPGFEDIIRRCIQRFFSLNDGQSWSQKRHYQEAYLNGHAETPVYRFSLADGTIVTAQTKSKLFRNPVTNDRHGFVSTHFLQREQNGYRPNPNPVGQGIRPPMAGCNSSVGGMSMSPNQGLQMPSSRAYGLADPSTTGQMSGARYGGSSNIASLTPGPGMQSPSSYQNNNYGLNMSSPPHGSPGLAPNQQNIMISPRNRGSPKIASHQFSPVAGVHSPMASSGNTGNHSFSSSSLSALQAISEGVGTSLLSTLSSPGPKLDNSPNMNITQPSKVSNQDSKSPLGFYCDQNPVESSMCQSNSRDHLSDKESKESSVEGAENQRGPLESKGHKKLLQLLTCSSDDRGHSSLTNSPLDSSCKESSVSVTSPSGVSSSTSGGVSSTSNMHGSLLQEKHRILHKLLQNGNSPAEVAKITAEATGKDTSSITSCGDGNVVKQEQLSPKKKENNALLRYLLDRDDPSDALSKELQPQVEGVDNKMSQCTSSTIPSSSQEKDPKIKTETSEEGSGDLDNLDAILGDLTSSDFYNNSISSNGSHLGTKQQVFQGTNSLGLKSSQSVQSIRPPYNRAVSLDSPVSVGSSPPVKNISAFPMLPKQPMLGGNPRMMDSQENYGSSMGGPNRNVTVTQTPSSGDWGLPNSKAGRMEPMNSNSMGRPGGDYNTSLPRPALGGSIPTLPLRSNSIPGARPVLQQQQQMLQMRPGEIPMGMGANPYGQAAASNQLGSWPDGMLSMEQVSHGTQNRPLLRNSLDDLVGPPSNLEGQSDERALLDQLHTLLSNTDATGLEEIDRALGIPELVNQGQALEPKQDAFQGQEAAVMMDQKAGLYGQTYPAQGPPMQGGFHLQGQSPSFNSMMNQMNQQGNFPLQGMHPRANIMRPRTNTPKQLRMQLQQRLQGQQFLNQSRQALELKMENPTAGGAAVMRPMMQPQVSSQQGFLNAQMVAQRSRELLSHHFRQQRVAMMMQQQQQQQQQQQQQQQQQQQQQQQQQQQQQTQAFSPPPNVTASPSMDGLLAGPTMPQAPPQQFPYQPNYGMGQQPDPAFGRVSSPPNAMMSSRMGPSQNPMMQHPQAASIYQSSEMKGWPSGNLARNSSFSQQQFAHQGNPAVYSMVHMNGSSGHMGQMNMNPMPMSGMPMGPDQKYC

Compound	inhibition [1]	inhibition [2]	inhibition [3]	inhibition [4]
CCOc1cc(/C=C/C(=O)c2ccc(C)cc2)ccc1OCC(=O)N(C)C	24.8%	25.1%	16.4%	31.6%
O=C(NCCCn1ccnc1)c1ccc(N2CCCCCC2)c([N+](=O)[O-])c1	50.3% (active)	-23.6%	26.9%	54.3% (active)
CC(=O)CSc1ccc(-c2nc3cc(C)c(C)cc3[nH]2)cn1	22.4%	3.79%	10.4%	78.8% (active)
CCOc1ccc(CC(=O)Nc2ccc(NC(=O)c3ccco3)cc2)cc1OCC	64% (active)	-14.3%	7.03%	41.9%
CCN(CC)S(=O)(=O)c1ccc(N/N=C/c2cc(OC)ccc2O)nc1	31.4%	31% (active)	-11%	19.9%
Cc1ccc(C(=O)NNC(=O)CCCN2C(=O)/C(=C/c3ccccc3Cl)SC2=S)cc1	20.4%	21.8%	53.4% (active)	60.2% (active)
Cc1ccccc1Nc1nc(N)nc(CCl)n1	22.9%	0.42%	-11.3%	52.5% (active)
O=C(c1ccc(S(=O)(=O)c2ccc(F)cc2)c([N+](=O)[O-])c1)N1CCCCCC1	11.4%	18.9%	15.7%	29.9%
CC(C)N(CC(=O)Nc1ccc(Cl)cc1C(F)(F)F)C(=O)CCl	44% (active)	35.6% (active)	25.9%	59.2% (active)
O=C(O)CCCCCN1C(=O)CSC1=S	-1.77%	2.06%	-0.37%	7.01%
Cc1ccc(-n2c(C)cc(C(=O)COc3cccnc3[N+](=O)[O-])c2C)cc1	34.5%	-10.3%	-23%	64% (active)
CCOc1ccc(C(=O)O/N=C(\N)c2ccccn2)cc1	-0.86%	-11.6%	15.8%	21.9%
